# Test results: PubChem BioAssay (NCI)
# The panel holds about 83,000 compounds, 20% with a hit somewhere; the sample as a whole holds those more often.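 Assay: single dose, 48 h. Readout: percent growth (0 = no net growth; negative = cell death). Active: <10.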 Calls of active or inactive are those of the source.
# Test system: HT29 colon
# Assay: NCI-60 one-dose screen, 48 h (100 = growth as untreated, 0 = no growth, -100 = all killed)
# Conditions: 1 µM
# Experimental: Growth inhibition of the HT29 human tumor cell line is measured as a screen for anti-cancer activity. Cells are grown in 96 well plates and exposed to the test compound for 48 hours. Compounds are tested at a single concentration, which is 10^-5 M for most compounds. The reported endpoint is percent growth (GI% or GIPRCNT), where numbers from 0 - 100% represent growth inhibition, and numbers from -100% - 0 represent cell death. For example, a value of 40 represents 60% growth inhibition. A value of 0 means no net growth occurred over the course of the experiment. A value of -40 indicates 40% of cells at the beginning of the experiment died by the end of the experiment. A value of -100 means all cells are dead at the end of the experiment.
# NCI-60 Human Tumor Cell Lines Screen was performed using the standard one-dose NCI protocol, which is described in more detail at https://dtp.cancer.gov/discovery_development/nci-60/default.htm.
# Compounds with GIPRCNT values below 10 were considered active. Activity score was based on GIPRCNT using the following formula: […]
# Score is 0 for GIPRCNT values of 100 or above, 50 for GIPRCNT values of 0, and 100 for GIPRCNT values of -100.
row,SMILES,growth
1,CC/C(=C(\c1ccc(O)cc1)c1ccc(OCCNC)cc1)c1ccccc1,98.7% (inactive)
2,CC/C(=C(/c1ccc(O)cc1)c1ccc(OCCN(C)C(=O)COCCOCCNC(=O)c2ccc3c(c2)CN([C@@H]2CCC(=O)NC2=O)C3=O)cc1)c1ccccc1,96.6% (inactive)

# Same assay, conditions: 10 µM
row,SMILES,growth
1,CC/C(=C(\c1ccc(O)cc1)c1ccc(OCCNC)cc1)c1ccccc1,55.6% (inactive)
2,CC/C(=C(/c1ccc(O)cc1)c1ccc(OCCN(C)C(=O)COCCOCCNC(=O)c2ccc3c(c2)CN([C@@H]2CCC(=O)NC2=O)C3=O)cc1)c1ccccc1,86% (inactive)

# Same assay, conditions: 10 µM unless noted
row,SMILES,growth
1,CCN(C(=O)CN1C(=O)/C(=C/c2ccco2)SC1=S)C1CCS(=O)(=O)C1 (stereo unspecified),102% (inactive)
2,COc1cc(NC(=O)C(C)C)ccc1C(=O)NC(=S)Nc1ccc(S(N)(=O)=O)cc1,101% (inactive)
3,COc1ccc(/C=C/c2nc3ccccc3n3c(-c4cccc([N+](=O)[O-])c4)nnc23)cc1,-59.5% (active)
4,C#CCN(C)CCCOc1ccc(N(CC)C(=O)c2cc(C(C)C)c(O)cc2O)cc1Cl,7.04% (active)
5,C[C@H]1[C@@H](CC(=O)N[C@@H](Cc2coc3ccccc23)B(O)O)O[C@@H]2OC3(C)CC[C@H]4[C@H](C)CC[C@@H]1[C@@]24O3,-57.4% (active)
6,NC(=O)c1ccc(-c2ccc3ncnc(N4CCc5cc(F)c(Cl)cc54)c3c2)cn1,91.6% (inactive)
7,COc1cc2cc(C(=O)N3C[C@@H](CCl)c4c3cc(OC(=O)N(CCC(=O)N3CCN(C)CC3)[C@H]3CCSSC3)c3ccccc43)[nH]c2c(OC)c1OC,-49.4% (active)
8,Cn1ncc2c(N)nc(Oc3ccccc3-c3ccccc3)nc21,14.9% (inactive)
9,Cc1ccc2c(c1)nc(-c1ccccc1)n2CC(=O)N=Nc1c(O)[nH]c2ccc(Cl)cc12,-62.7% (active)
10,Cc1ccc2nc(COc3ccc(C(=O)NNC(=O)Nc4ccc(Cl)c(C(F)(F)F)c4)cc3)[nH]c2c1,75.9% (inactive)
11,COC(=O)c1c(C(=O)OC)c2c3ccccc3c3ccccc3n2c1C(=O)C(F)(F)F,103% (inactive)
12,CCCn1c(NC(=O)c2cccc(C(N)=O)c2)nc2ccc(CN3CCCCC3)cc21,91% (inactive)
13,COc1ccc(-c2nc3ccccc3n2CC(=O)N=Nc2c(O)[nH]c3ccc(OC)cc23)cc1,0.298% (active)
14,COc1cccc(-c2ccc(/C=N/NC(=O)c3[nH]c4ccc(Br)cc4c3-c3ccccc3)s2)c1,-32.2% (active)
15,O=C(/C=C1\C(=O)N(Cc2ccccc2)c2ccccc21)c1cc2ccccc2oc1=O,113% (inactive)
16,COc1ccc2[nH]c(=O)c(CSc3ccccc3Nc3nccc(-c4ccc(C(F)(F)F)cc4)n3)cc2c1,4.71% (active)
17,COc1cc(/C=N/NC(=O)c2ccc(OCc3nc4ccc(Cl)cc4[nH]3)cc2)cc(OC)c1OC,21.4% (inactive)
18,Cc1ccc(Nc2nnc(-c3c[nH]c4ccccc34)o2)c(C)c1,-37.9% (active)
19,COc1cc(NC(=O)CSc2nnc(-c3ccc(-c4nc5ccc(Cl)cc5[nH]4)cc3)o2)cc(OC)c1OC,51.3% (inactive)

row,SMILES,growth
1,COc1ccc(-c2cc(C(=O)N=Nc3c(O)[nH]c4ccc(Cl)cc34)c3ccccc3n2)cc1,-17.3% (active)
2,COc1ccc2c(c1)C(Sc1ccc(Br)cc1)c1c(nc(N)c(C#N)c1N)O2 (stereo unspecified),91.1% (inactive)
3,Cc1cc(C2(c3cc(C)c(OCC(O)CNc4c(C)n(C)n(-c5ccccc5)c4=O)cc3C(C)C)OC(=O)c3ccccc32)c(C(C)C)cc1OCC(O)CNc1c(C)n(C)n(-c2ccccc2)c1=O (stereo unspecified),13.4% (inactive)
4,COc1ccc(C(=O)NNC(=O)CSc2nc3sc4c(c3c(=O)n2-c2ccc(Cl)cc2)CCCC4)cc1,91.2% (inactive)
5,Cc1nn(-c2ccccc2)c2nc(C)n(CC(=O)N/N=C/c3ccccc3O)c(=O)c12,41.2% (inactive)
6,CC(C)CN1C(=O)/C(=C\C(=O)c2cc3ccccc3oc2=O)c2ccccc21,114% (inactive)
7,Cc1cc(=O)oc2cc(OCC(O)CNN3C(=O)c4cccc5c(N6CCN(C)CC6)ccc(c45)C3=O)ccc12 (stereo unspecified),89.6% (inactive)
8,CCOc1ccccc1[C@H]1C(C(=O)c2ccc(Cl)cc2)C2(N[C@@H]1c1ccccc1)C(=O)Nc1ccccc12 (stereo partly specified),-0.161% (active)
9,O=C(Cc1c(-c2cccc([N+](=O)[O-])c2)n(-c2ncnc3c2c(-c2ccccc2)c(-c2ccccc2)n3Cc2ccccc2)[nH]c1=O)c1ccc(Cl)c(Cl)c1,37% (inactive)
10,CCC(=O)c1cc(C(=O)OC)c2ccc3c4ccccc4ccc3n12,73.3% (inactive)
11,O=C(NNC(=O)c1ccc(OCc2nc3ccc(Cl)cc3[nH]2)cc1)Nc1ccc(Cl)c(C(F)(F)F)c1,68.2% (inactive)
12,O=C(CSc1nc2ccccc2c(=O)[nH]1)Nc1ccccc1C(=O)O,124% (inactive)
13,COc1cc(CNC(=O)C[C@H](C)CCC=C(C)C)ccc1OCc1cn(-c2ccc(Cl)c(Cl)c2)nn1,78.3% (inactive)
14,CCCCCCCCc1cccc(CC(=O)Nc2ccc(C)cc2C(=O)O)c1,35.9% [25 µM] (inactive)
15,O=c1ccc(Cn2c(C(F)(F)F)cc3c(Cl)ncnc32)c[nH]1,78.1% (inactive)
16,CC1CCc2c(sc3nc(SCC(=O)c4cccc([N+](=O)[O-])c4)n(-c4ccccc4)c(=O)c23)C1 (stereo unspecified),67.9% (inactive)
17,O=C(c1ccc(Cl)cc1)C1[C@H](c2ccccc2Cl)[C@@H](c2ccccc2)NC12C(=O)Nc1ccc(Br)cc12 (stereo partly specified),-82.3% (active)
18,CC(C)(C)c1cc(-c2cc(-c3ccccc3)[nH]c(=O)c2C#N)cc(C(C)(C)C)c1,88.8% (inactive)
